Assay results taken from PubChem BioAssay AID588689 (Southern Research Specialized Biocontainment Screening …, 2011).
The campaign covered roughly 340,000 compounds. About 1,000 (0.29%) were called active. Rule as the data show it: inconclusive = inhibition above about 29% without an active follow-up result; inactive = below that. These entries were drawn from the full list. Potency and affinity values are given separately.

Target: Genome polyprotein (Dengue virus type 2 (strain 16681-PDK53)) (UniProt P29991)
Assay: Dengue-2 NS5 methyltransferase inhibitors, primary screen, biochemical, confirmation dose response (AID 588689)
Settings: Dengue-2 NS5 methyltransferase capping enzyme assay, at 25 µM, stronger effect = higher value

Compound | inhibition | inhibition (measured here: pilot screen replicate inhibition)
Cc1ccc(Sc2c(C)[nH]n(C(C)(C)C)c2=O)cc1 | -4.77% (inactive) | 2.59%
Cc1ccc(Sc2sc(=O)n(C)c2S(=O)(=O)c2ccc(C)cc2)cc1 | -2.3% (inactive) | 
CCOc1ccc(OCc2ccc(C(=O)N(CC)CC)cc2)cc1 | -20% (inactive) | 
CCn1c(CSc2nccn2C)nc2cc(C(=O)O)ccc21 | 1.61% (inactive) | 
CCn1c(CSc2nnc(-c3ccncc3)n2C)nc2cc(C(=O)O)ccc21 | 7.11% (inactive) | 
O=C(CCn1c(=O)oc2ccc(Cl)cc21)NCCCN1CCOCC1 | -12.3% (inactive) | 
CCOc1ccc2nc(SCC(=O)NC3CCCc4ccccc43)sc2c1 (stereo unspecified) | -8.65% (inactive) | 
O=C1NC2(CCCCCC2)Cc2ccccc21 | -4.23% (inactive) | 
Cc1cc(SCC(=O)Nc2ccccc2)n2ncc(-c3ccccc3)c2n1 | -3.11% (inactive) | 
Cc1ccc(NC(=O)c2ccc(-n3cccn3)c([N+](=O)[O-])c2)cc1 | 0.68% (inactive) | 
O=C1c2ccccc2C(O)(c2ccccc2)N1c1ccncc1 (stereo unspecified) | -5.22% (inactive) | 
Cc1ccc(N2C(=O)c3ccccc3C2(O)c2ccccc2)cc1 (stereo unspecified) | -0.39% (inactive) | 
CC1CN(C(=O)c2nn(C)cc2[N+](=O)[O-])CC(C)O1 (stereo unspecified) | -1.37% (inactive) | 
CCCCn1c(-c2cccnc2)nc2cc3[nH]c(=O)c(C(C)C)nc3cc21 | 4.01% (inactive) | 
COc1ccccc1OCC#CCSc1ncccn1 | -53.6% (inactive) | 
C#CCN(C[C@H]1[C@H](OC(=O)Nc2cccs2)[C@H](OC(=O)Nc2cccs2)C[C@H]2C(=O)N(c3ccccc3)C(=O)[C@@H]12)S(=O)(=O)c1ccc(C)cc1 | 2.32% (inactive) | 
COc1ccc(S(=O)(=O)/C(C#N)=C/Nc2cccc(F)c2)cc1 | -2.28% (inactive) | 
Cc1ccc(F)c(NC(=O)CCc2ccccc2)c1 | -5.56% (inactive) | 
Cc1ccc(NC(=O)/C(C#N)=N/Nc2ccc(C(=O)O)cc2)c(C)c1 | 3.18% (inactive) | 
Cc1ccc(C)c2[nH]c(=O)c(CCNS(=O)(=O)c3ccccc3)cc12 | -0.7% (inactive) | 
COc1cc(/C=C2\SC(=S)N(CCC(=O)Nc3ccccc3)C2=O)cc(OC)c1OC | 0% (inactive) | 
COc1cc(/C=C2\SC(=S)N(Nc3ccccc3)C2=O)cc(OC)c1OC | -1.38% (inactive) | 
Cc1ncsc1CCOC(=O)C12CC3CC(CC(C3)C1)C2 | -12.1% (inactive) | 
CCOC(=O)c1c(C)nc(C)c(C(=O)OCC)c1-c1ccc(OC)cc1 | 0.8% (inactive) | 
O=C(NC(Cc1c[nH]c2ccccc12)C(=O)Nc1ccc(OC(F)(F)F)cc1)c1cccs1 (stereo unspecified) | -0.91% (inactive) | 
